DT40 TDP1 CPT – growth inhibition of DT40 Tdp1-/-;hTDP1 cells with camptothecin (screen for TDP1 inhibitors); chicken DT40 Tdp1-/-;hTDP1 cells + 20 nM CPT, ATP luminescence, 48 h; Potency, µM (highest dose often 46.2 µM), for the others: at the highest dose activity change, negative = growth inhibition, actives largely listed as inhibitors; 420,000 tested, 12% active; AID 686979; note: potency is the fitted concentration of half-maximal effect; nearly all actives have a fitted effect of over 55% in size
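Chicken DT40 Tdp1-/- cells stably complemented with human TDP1 were seeded at 400 cells/well in medium containing 20 nM camptothecin, exposed to pin-transferred compounds, and grown at 37 °C for at least 48 hr. Viability was read as ATP luminescence.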
HT1080 IDH1KD tx – toxicity to HT-1080 IDH1 knockdown cells (counter line); HT-1080 IDH1 knockdown viability, ATP luminescence, 48 h; Potency, µM (highest dose often 46.1 µM), without a hit: at the highest dose activity, negative = toxicity, actives largely listed as cytotoxic; 360,000 tested, 2% active;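 note: potency is the fitted concentration of half-maximal effect; 0% = DMSO wells and -100% = cell-free medium wells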
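Viability of IDH1-knockdown HT-1080 fibrosarcoma cells was assessed by CellTiter-Glo after 48 h at 37 °C with titrated compound; concentration-effect curves were classified by fit quality and response size.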
ELG1 DNA repair – blocks ELG1-dependent DNA repair in HEK293T cells; HEK293T ELG1-luciferase reporter, luminescence, 16 h; DNA damage induced by 5-fluorouridine; Potency, µM (series often up to 46.1 µM), without a hit: at the highest dose activity change, negative = inhibition, actives largely listed as inhibitors; 330,000 tested, 2.3% active; AID 504467; note: potency is the fitted concentration of half-maximal effect; nearly all actives have a fitted effect of over 55% in size
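Quantitative HTS, concentration-response format. 2,000 cells/well co-treated with 5-fluorouridine and compound, 16 hr in 5% CO2 at 37 °C; ONE-Glo luminescence read after 30 min.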
TDP1 cell noCPT – qHTS for Inhibitors of human tyrosyl-DNA phosphodiesterase 1 (TDP1): qHTS in cells in absence of CPT; DT40 Tdp1-/- hTDP1 cells, no CPT, ATP luminescence, 48 h; Potency, µM (highest dose often 46.2 µM), inactives show top-dose activity change, negative = growth inhibition, usual class: inhibitors; 420,000 tested, 15% active; note: potency is the fitted concentration of half-maximal effect; nearly all actives have a fitted effect of over 55% in size
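Growth kinetics read by CellTiter-Glo luminescence after ≥48 hr at 37 °C. Cells: DT40 Tdp1-/- stably carrying human TDP1, 400 per well, compound exposure in the absence of CPT (DMSO vehicle).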
IL-1B inflam inh – inhibitors of inflammasome signaling (IL-1 beta secretion); THP-1 LPS/ATP IL-1B secretion, AlphaLISA, 16 h; stronger effect = lower value; 360,000 tested, 4.7% active; activity change, % at 57.5 µM; in the data active = activity change below about -50%; inconclusive = mostly about -30% to -49%
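THP-1 cells pretreated 1 hr with compounds (up to 57.5 uM final), then stimulated with LPS (250 ng/mL final) plus ATP (1.25 mM final); secreted IL-1B measured by AlphaLISA after 16 hr, decreased signal indicating inhibition.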
HT1080-NT tox – kills 2HG-producing HT-1080-NT fibrosarcoma cells. Potency, µM (top dose mostly 46.1 µM), without a hit: top-dose activity, negative = less viability, actives largely listed as cytotoxic. HT-1080-NT fibrosarcoma viability, CellTiter-Glo ATP luminescence, 48 h. 360,000 tested, 1.6% active;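 note: NT is the 2HG producing partner of a matched IDH1 knockdown line; potency is the fitted concentration of half-maximal effect; 0% = DMSO-treated cells and -100% = media-only wells without cells; nearly all actives have a fitted effect of over 55% in size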
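Compounds were tested in concentration-response format on HT-1080-NT cells for 48 hours at 37 degrees C. Cell viability came from CellTiter-Glo luminescence; curves were classified by r2, response magnitude and activity.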
Active calls of the source: *; ? = inconclusive; . = no result given; ! = a repeat was not active; [ ] = remark or other dose. This is a sample that favours compounds with a hit; in the whole collection about 19% have one here. Unless noted, calls come from the whole dose curve; as a rule, active = well fitted curve in the direction sought with a large enough effect; inconclusive = small, poorly fitted or top-dose-only effect, or another doubt; inactive = no such curve, though single readings can be large; an effect the other way counts as inactive or inconclusive. Unless noted, % is set by controls: 0 for no effect and ±100 for the full control effect.

SMILES	DT40 TDP1 CPT	HT1080 IDH1KD tx	ELG1 DNA repair	TDP1 cell noCPT	IL-1B inflam inh	HT1080-NT tox
Cc1ccccc1-n1c(SCC(=O)Nc2ccc(Cl)cc2Cl)nc(O)cc1=O	5%	.	.	-5%	.	.
COc1ccc(C(=O)/C=C/c2cc(C(=O)O)cc3c2OCOC3)c(O)c1	?	?	?	23µM*	-94*	?
CN(Cc1ccccc1)C(=O)c1csc([C@@H]2O[C@H](CO)[C@H](O)[C@H](O)[C@H]2O)n1	-9%	1%	.	16%	18	16%
Cc1cccc(NC(=S)NC2CCCC2)n1	?	-16%	?	?	16	-8%
CCN(C(=O)CCc1nc(-c2ccc(C)cc2)no1)c1cc(C)ccc1C	18µM*	.	.	23µM*	.	.
CCn1c(C)c(C)c2cc(C(=O)N3CCc4ccccc4C3)ccc21	?	16µM*	?	15µM*	26	?
CSc1ccc(C(=O)C2CCCN(S(=O)(=O)N(C)C)C2)cc1 (configuration not stated)	7%	-7%	?	?	-6	-6%
O=C(c1ccco1)N1CCN(C(=O)c2cn(-c3ccccc3)nc2-c2ccccc2)CC1	-5%	-4%	?	0%	0	-3%
CCOC(=O)C1(Cc2ccc(Cl)cc2)CCN(C(=O)c2cnc(C)cn2)CC1	?	-4%	-1%	23µM*	32	0%
COC(=O)c1cc2oc(C)cc2n1Cc1ccc(Br)cc1F	-4%	.	.	-22%	.	.
CC1CCCN(S(=O)(=O)c2ccc(C(=O)Nc3nnc(-c4ccco4)o3)cc2)C1 (configuration not stated)	8.2µM*	17%	?	7.3µM*	28	-8%
CCOC(=O)CSc1nc2c(c(=O)[nH]1)C(C)(CC)Cc1ccccc1-2 (configuration not stated)	?	5.8µM*	-9%	16µM*	73	?
Cc1cc(C)n(-c2cccc(C(=O)NCC3Cc4cccc(-c5ccccn5)c4O3)c2)n1 (configuration not stated)	?	.	.	12µM*	.	.
Nc1ccc2c(c1)C(=O)c1cc([N+](=O)[O-])ccc1-2	14%	-3%	.	-18%	?	0%
CCC(Sc1nc(C)cc(C)n1)C(=O)Nc1nccs1 (configuration not stated)	28%	7%	18µM*	6%	-7	7%
COc1ccc(OC)c(-c2nc3c(C)n[nH]c(=O)c3[nH]2)c1	?	?	6.5µM*	?	47	?
COc1cc2cc(CN(Cc3nnnn3Cc3ccco3)C3CCCCC3)c(=O)[nH]c2cc1OC	-22%	-15%	0%	-23%	17	-4%
CCCn1c(NC(=O)C2CCN(C(=O)c3ccc(F)cc3)CC2)nc2ccccc21	18µM*	-5%	?	?	0	0%
O=C(N1CCCC1)C12CC3CC(CC(C3)C1)C2	-8%	19%[9.24 µM]	-1%	-11%	7	-1%
CN(C)C(=O)c1ccc(-c2nccc(-n3ccnc3)n2)cc1	?	.	.	-11%	.	.
CCCC1CCC(c2ccc(C(N)=O)cc2)CC1 (configuration not stated)	12%	-3%	-13%	-2%	46	1%
CCN(CC)CCN(C(=O)c1ccc(C(=O)c2ccccc2)cc1)c1nc2c(OC)cccc2s1	?	-13%	-11%	-23%	-66*	-18%
CCOC(=O)C1=CCN(S(=O)(=O)c2ccccc2F)C1c1cccc(Br)c1 (configuration not stated)	?	?	.	?	16	?
CCOC(=O)c1c(S(=O)(=O)N2CCCC(C(=O)NCc3ccccc3Cl)C2)c(C)n(C)c1C (configuration not stated)	-28%	.	.	-22%	.	.
CCOC(=O)c1cccc(NC(=O)c2ccc3c(c2)OCO3)c1	15µM*	-12%	?	12µM*	-85*	1%
SMILES	DT40 TDP1 CPT	HT1080 IDH1KD tx	ELG1 DNA repair	TDP1 cell noCPT	IL-1B inflam inh	HT1080-NT tox
CCCCN1C[C@H](Cc2ccccc2)[C@@H](CC(=O)NCc2ccc(OC)cc2)C1=O	18µM*	-4%	-12%	22µM*!	13	-8%
CCOc1ccccc1N(CC(=O)N1CCN(Cc2ccccc2)CC1)S(=O)(=O)c1ccccc1	23µM*	-6%	.	8.2µM*	-5	-14%
CN(C)CCCNCC(=O)c1c(-c2ccccc2)n(C)c2ccccc12	29µM*	?	0%	18µM*	-20	?
Cc1cc(Br)ccc1OCCCCN1CCC(C)CC1	23µM*	-23%	-2%	?	?	-28%
O=C(c1ccccc1)N1CCCC(c2nc3c(nnn3Cc3ccc(F)cc3F)c(=O)[nH]2)C1 (configuration not stated)	-3%	.	.	?	.	.
CN1CCN(CC#Cc2ccccc2)CC1CCO (configuration not stated)	0%	6%	7%	8%	15	15%
CC(C)OC(=O)/C(=C/c1ccc2c(c1)c1ccccc1n2C)NC(=O)c1ccccc1	?	0%	21µM*	10µM*	-1	-1%
Cc1nn(C)c(C)c1NC(=O)COc1ccc(F)cc1Br	?	-11%	?	13µM*	3	13µM*
CCN1CCN(C2=C(NS(=O)(=O)c3ccccc3)C(=O)c3ccccc3C2=O)CC1	21µM*	-3%	?	16µM*	54	5%
CCN(C(=O)CCS(=O)(=O)c1cc2[nH]c(=O)c(=O)[nH]c2cc1C)c1ccccc1	15%	.	.	-13%	.	.
CCOc1ccccc1N1CC(c2nc3ccccc3n2CCCOc2ccc(OC)cc2)CC1=O (configuration not stated)	0%	.	.	8%	.	.
CN1CCN(S(=O)(=O)c2ccc(Nc3cccc(Cl)c3)c([N+](=O)[O-])c2)CC1	?	-12%	3%	23µM*	-8	-10%
CNc1snc(C)c1C(=O)OCC(=O)N(C)Cc1ccccc1	15µM*	0%	-8%	18µM*	30	4%
Cc1ccc(NC(=O)COc2ccccc2C(=O)NCc2ccccc2)cc1	?	?	?	?	?	4%[9.24 µM]

Screening results from PubChem.
